A number with no mark means an inactive call. For part of these data: Measured potencies and affinities stand elsewhere. Active and inactive are the calls of the source. Unless noted, how the calls were made is not given here.
How the values were obtained:
[1] = antimalarial activity against Dd2 strain (AID 2302;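 active means growth inhibition above 50% at the single 2 µM test dose, taken to imply half-maximal potency below 2 µM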;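 further: 0% = DMSO untreated growth and 100% = chloroquine plus artemisinin killed control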); details: P. falciparum Dd2 in RBCs, LDH growth readout, 72 h; at 2 µM; active compounds read high
[2] = HepG2 cytotoxicity, primary screen, cytotoxicity control for P. falciparum antimalarial project, cell-based, ATP luminescence (AID 2303;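 active means inhibition above 50%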;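 further: 0% = DMSO wells and 100% = digitonin-killed cells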); details: HepG2 viability, 24-48 h, at 10 µM, active compounds read high
[3] = target: L-lactate dehydrogenase (Plasmodium falciparum (isolate CDC / Honduras)) (UniProt Q27743); assay: PfLDH activity inhibition – cell lysate, 3D7 strain, counter-screen for P. falciparum growth inhibition project (AID 2304);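 further: 0% = vehicle and 100% = reference inhibitor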; details: P. falciparum 3D7 crude extract, LDH APAD/NBT absorbance; at 2 µM; active compounds read high
Sequence of L-lactate dehydrogenase (Plasmodium falciparum (isolate CDC / Honduras)) (Q27743 whole entry, looked up): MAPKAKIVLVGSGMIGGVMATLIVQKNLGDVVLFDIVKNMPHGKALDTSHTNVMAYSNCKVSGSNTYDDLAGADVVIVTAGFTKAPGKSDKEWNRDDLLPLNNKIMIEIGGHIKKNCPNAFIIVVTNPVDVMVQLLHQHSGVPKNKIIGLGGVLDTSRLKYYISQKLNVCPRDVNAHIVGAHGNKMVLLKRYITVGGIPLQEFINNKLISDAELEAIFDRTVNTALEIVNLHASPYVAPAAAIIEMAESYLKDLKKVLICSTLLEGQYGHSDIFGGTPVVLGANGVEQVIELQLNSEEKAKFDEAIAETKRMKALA

[4] = inhibition of 3D7 malaria parasite growth – strain 3D7 (AID 2306);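 further: 0% = DMSO wells and 100% = chloroquine plus artemisinin control wells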; details: P. falciparum 3D7 erythrocytic growth, LDH absorbance, 72 h; at 2 µM; active compounds read high
[5] = target: Calcium-dependent protein kinase 1 (Plasmodium falciparum (isolate 3D7)) (UniProt P62344); assay: PfCDPK1 kinase inhibitors, biochemical, TCAMS library (AID 1159585; cut-off not given, nearly all actives have IC50 up to about 0.98 µM;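 further: inhibitors leave more ATP so luminescence rises with inhibition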); details: recombinant PfCDPK1, Kinase-Glo ATP depletion luminescence
Sequence of Calcium-dependent protein kinase 1 (Plasmodium falciparum (isolate 3D7)) (P62344 whole entry, looked up): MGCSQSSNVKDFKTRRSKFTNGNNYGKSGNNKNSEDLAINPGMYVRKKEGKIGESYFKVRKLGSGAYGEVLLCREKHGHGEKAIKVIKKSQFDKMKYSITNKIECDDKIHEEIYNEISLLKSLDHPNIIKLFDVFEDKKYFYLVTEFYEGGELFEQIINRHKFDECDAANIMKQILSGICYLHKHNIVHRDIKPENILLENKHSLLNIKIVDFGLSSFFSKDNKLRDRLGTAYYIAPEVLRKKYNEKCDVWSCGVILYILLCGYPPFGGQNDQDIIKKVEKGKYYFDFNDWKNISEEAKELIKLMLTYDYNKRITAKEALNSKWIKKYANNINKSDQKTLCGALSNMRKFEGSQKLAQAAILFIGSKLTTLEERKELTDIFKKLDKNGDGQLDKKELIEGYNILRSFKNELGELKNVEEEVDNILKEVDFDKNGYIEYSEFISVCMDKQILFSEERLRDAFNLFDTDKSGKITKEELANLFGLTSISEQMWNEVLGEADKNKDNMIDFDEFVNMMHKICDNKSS

[6] = target: Plasmodium falciparum protein kinase 6 (PK6, PF3D7_1337100) (UniProt Q8IDW1); assay: PfPK6 kinase inhibitors, biochemical, TCAMS library (AID 1159586); details: recombinant PfPK6, Kinase-Glo ATP depletion luminescence
Sequence of Plasmodium falciparum protein kinase 6 (PK6, PF3D7_1337100) (Q8IDW1 1-305): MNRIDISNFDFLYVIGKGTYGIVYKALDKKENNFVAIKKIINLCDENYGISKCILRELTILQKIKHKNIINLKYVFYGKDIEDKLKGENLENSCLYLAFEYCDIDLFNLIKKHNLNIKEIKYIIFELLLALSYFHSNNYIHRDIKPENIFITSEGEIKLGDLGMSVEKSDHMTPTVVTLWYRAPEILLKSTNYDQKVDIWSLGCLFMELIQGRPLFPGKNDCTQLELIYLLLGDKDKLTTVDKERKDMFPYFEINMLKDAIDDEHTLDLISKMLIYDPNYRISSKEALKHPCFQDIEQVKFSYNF

[7] = target: Protein kinase 7 (PK7), Plasmodium falciparum 3D7 (PF3D7_0213400) (UniProt Q7YTF7); assay: inhibition of Plasmodium PK7 catalytic activity – biochemical, TCAMS antimalarial set, Kinase-Glo luminescence (AID 1159587); details: recombinant PfPK7, Kinase-Glo ATP depletion luminescence
Sequence of Protein kinase 7 (PK7), Plasmodium falciparum 3D7 (PF3D7_0213400) (Q7YTF7 1-343): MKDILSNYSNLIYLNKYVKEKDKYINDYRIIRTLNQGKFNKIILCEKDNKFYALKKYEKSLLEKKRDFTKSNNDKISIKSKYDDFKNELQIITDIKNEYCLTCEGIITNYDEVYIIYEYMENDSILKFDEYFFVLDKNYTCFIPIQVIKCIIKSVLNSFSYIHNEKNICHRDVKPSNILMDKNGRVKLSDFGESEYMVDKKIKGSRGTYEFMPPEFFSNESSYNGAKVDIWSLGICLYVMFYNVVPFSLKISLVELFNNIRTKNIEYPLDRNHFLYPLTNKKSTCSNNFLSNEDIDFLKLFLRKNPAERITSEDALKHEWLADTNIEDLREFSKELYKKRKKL

[8] = target: Calcium-dependent protein kinase 4 (Plasmodium falciparum (isolate 3D7)) (UniProt Q8IBS5); assay: PfCDPK4 kinase inhibitors, biochemical, TCAMS library (AID 1159588; cut-off not given, nearly all actives have IC50 up to about 0.91 µM); details: recombinant PfCDPK4, Kinase-Glo ATP depletion luminescence
Sequence of Calcium-dependent protein kinase 4 (Plasmodium falciparum (isolate 3D7)) (Q8IBS5 whole entry, looked up): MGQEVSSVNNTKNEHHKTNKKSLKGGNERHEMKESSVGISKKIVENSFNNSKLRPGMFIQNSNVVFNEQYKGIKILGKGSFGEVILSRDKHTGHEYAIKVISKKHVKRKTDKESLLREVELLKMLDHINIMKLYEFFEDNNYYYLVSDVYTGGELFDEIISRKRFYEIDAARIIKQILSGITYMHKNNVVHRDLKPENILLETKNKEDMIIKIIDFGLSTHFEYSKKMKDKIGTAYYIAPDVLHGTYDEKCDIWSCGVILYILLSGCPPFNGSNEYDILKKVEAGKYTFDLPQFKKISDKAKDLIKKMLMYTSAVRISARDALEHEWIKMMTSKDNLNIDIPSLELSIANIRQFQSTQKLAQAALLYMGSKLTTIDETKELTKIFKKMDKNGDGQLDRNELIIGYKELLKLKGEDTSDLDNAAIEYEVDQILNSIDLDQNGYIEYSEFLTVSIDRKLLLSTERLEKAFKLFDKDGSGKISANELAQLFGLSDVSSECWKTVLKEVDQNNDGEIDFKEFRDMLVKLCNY

| Structure (SMILES) | growth inhibition [1] | inhibition [2] | inhibition [3] [%] | growth inhibition [4] | outcome [5] | outcome [6] | outcome [7] | outcome [8] |
| --- | --- | --- | --- | --- | --- | --- | --- | --- |
| Cc1ccc(Nc2nc(C)cc(N3CCN(c4ccccc4)CC3)n2)cc1 | 72% (active) | 4% | 3 | 93% (active) | inactive | inactive | inactive | inactive |
| Cc1cccc2[nH]c(-c3cccc(-c4ccc(NC(=O)CN5CCN(C)CC5)cc4)c3)nc12 | 99% (active) | 45% | -8 | 101% (active) | inactive | inactive | inactive | inactive |
| COc1ccc2nccc([C@@H](O)CN3CCC(NS(=O)(=O)c4cc5c(cc4Cl)SCC(=O)N5)CC3)c2c1 | 0% | 5% | 0 | 88% (active) | inactive | inactive | inactive | inactive |
| COc1ccc2ncc(F)c([C@@H](O)CN3CCC(NCc4cc5c(cn4)OCCO5)CC3)c2c1 | 98% (active) | -4% | -7 | 100% (active) | inactive | inactive | inactive | inactive |
| CCCNc1ccc(-c2cc(C(N)=O)c3[nH]cc(C4CCN(S(=O)(=O)CC)CC4)c3c2)cn1 | 42% | 6% | -1 | 99% (active) | inactive | inactive | inactive | inactive |
| COc1cc(Nc2ccnc3ccc(C(F)(F)F)cc23)cc(OC)c1OC | 100% (active) | 15% | 1 | 101% (active) | inactive | inactive | inactive | inactive |
| COc1ccc(NC(=O)[C@H](Cc2ccccc2)Nc2nc(NCCN3CCCC3)ncc2C)cc1 | 9% | 26% | 1 | 89% (active) | inactive | inactive | inactive | inactive |
| CCCNC[C@@H](O)[C@H](Cc1ccccc1)NC(=O)c1cc(NCC)cc(N2CCCCS2(=O)=O)c1 | 74% (active) | 0% | -3 | 97% (active) | inactive | inactive | inactive | inactive |
| Cc1cccc2[nH]c(-c3ccc(-c4cccc(C(=O)NCCN5CCCC5)c4)s3)nc12 | 2% | 22% | 4 | 94% (active) | inactive | inactive | inactive | inactive |
| COc1cc(O)c2c(=O)c(OC)c(-c3cccc(Cl)c3OC3O[C@H](CO)[C@@H](O)[C@H](O)[C@H]3O)oc2c1OC (stereo partly drawn) | 6% | 16% | -2 | 101% (active) | inactive | inactive | inactive | inactive |
| CCCOc1ccccc1C(=O)Nc1nonc1-c1ccc(OCC)c(OCC)c1 | 89% (active) | 46% | -4 | 99% (active) | inactive | inactive | inactive | inactive |
| CN(C)CCNC(=O)[C@H](Cc1ccccc1)NC(=O)c1ccc(O)c(-c2ccc(Cl)c(Cl)c2)c1 | 0% | -1% | -6 | 98% (active) | inactive | inactive | inactive | inactive |
| CCCC(=O)Nc1ccc(OCCCN(Cc2ccccc2F)c2ccc(C#N)c(C(F)(F)F)c2)cc1 | 93% (active) | 7% | 1 | 89% (active) | inactive | inactive | inactive | inactive |
| CCCCN1C(=O)[C@H]2CC(=O)CC(C3CCCCC3)[C@H]2C1=O (stereo partly drawn) | 1% | -1% | -5 | 97% (active) | inactive | inactive | inactive | inactive |
| Cc1ccc(Sc2ccc(NC(=O)CN3CCN(C(=O)c4ccco4)CC3)cc2)cc1C | 84% (active) | 14% | 1 | 92% (active) | inactive | inactive | inactive | inactive |
| COc1cccc2cc(C(=O)N[C@@H](CC(C)C)C(=O)N[C@H](/C=N/N3CCCC3=O)Cc3ccccc3)oc12 | 80% (active) | 5% | 5 | 96% (active) | inactive | inactive | inactive | inactive |
| Cc1cccn2c(=O)c3cc(C(=O)NCc4cccnc4)c(=N)n(CCc4ccccc4)c3nc12 | 38% | -2% | -2 | 99% (active) | inactive | inactive | inactive | inactive |
| COc1ccccc1N1CCN(C(C(=O)NCc2ccc3c(c2)OCO3)c2ccc(C)cc2)CC1 (stereo not drawn) | 81% (active) | 1% | 2 | 85% (active) | inactive | inactive | inactive | inactive |

| Structure (SMILES) | growth inhibition [1] | inhibition [2] | inhibition [3] [%] | growth inhibition [4] | outcome [5] | outcome [6] | outcome [7] | outcome [8] |
| --- | --- | --- | --- | --- | --- | --- | --- | --- |
| CC(C)CCNC(=O)[C@@H]1[C@H]2C(=O)N(C3CCCCC3)C(=O)[C@H]2[C@H]2C=C[C@@H]3C(c4ccc(C(C)(C)C)cc4)=NO[C@@H]3N21 | 48% | -4% | -2 | 96% (active) | inactive | inactive | inactive | inactive |
| Cc1ccc(CN2CCC(C(=O)Nc3ccc(-c4cc5ccccc5[nH]4)cc3)CC2)o1 | 40% | 19% | 3 | 92% (active) | inactive | inactive | inactive | inactive |
| COc1cc(NC(=O)/C=C/c2ccc(-c3ccccc3)cc2)ccc1OCCN(C(C)C)C(C)C | 62% (active) | 58% (active) | -5 | 94% (active) | inactive | inactive | inactive | inactive |
| Nc1c(-c2ccc(C(=O)NCCNCc3ccccc3)cc2)cnn1-c1ccc(C(F)(F)F)cc1 | 2% | 23% | 1 | 85% (active) | inactive | inactive | inactive | inactive |
| CC(CN(C)C)C(=O)Nc1ccc(-c2ccc(-c3nc4ccccc4[nH]3)s2)cc1 (stereo not drawn) | 86% (active) | 14% | 5 | 100% (active) | inactive | inactive | inactive | inactive |
| CN1CCCN(c2ccnc3cc4c(cc23)N(C(=O)c2ccc(C(F)(F)F)cc2)CC4)CC1 | 63% (active) | 10% | 1 | 101% (active) | inactive | inactive | inactive | inactive |
| OC(CNc1ccnc(Nc2cccc(Cl)c2)n1)c1ccc(C(F)(F)F)cc1 (stereo not drawn) | 61% (active) | 13% | 5 | 101% (active) | inactive | inactive | inactive | inactive |
| CCCc1cc(Cc2cnc(N)nc2N)cc(CCC)c1OCCCCC(=O)O | 23% | 18% | -2 | 95% (active) | inactive | inactive | inactive | inactive |
| COC(=O)c1cccc(CNCc2ccc(-c3cccc(-c4nc5c(C)cccc5[nH]4)c3)cc2)c1 | 84% (active) | -7% | 7 | 102% (active) | inactive | inactive | inactive | inactive |
| CC(=O)Nc1ccc([N+](=O)[O-])c2c(Br)cccc12 | -1% | -3% | -4 | 100% (active) | inactive | inactive | inactive | inactive |
| CCCCCOc1ccc(NC2=CC(=O)C(=O)c3ccccc32)cc1 | 96% (active) | 10% | -4 | 99% (active) | inactive | inactive | inactive | inactive |
| O=C(c1cc(C(=O)Nc2ccccc2F)c(=O)n(-c2ccccc2F)c1)c1cc(Cl)ccc1O | 80% (active) | 2% | 5 | 98% (active) | inactive | inactive | inactive | inactive |
| Cc1nnsc1C(=O)Nc1cccc(-c2ccc(-c3nc4ccc(C(F)(F)F)cc4[nH]3)cc2)c1 | 97% (active) | 62% (active) | 3 | 99% (active) | inactive | inactive | inactive | inactive |
| CCOC(=O)CCCCCNC[C@H](O)c1ccccc1 | 0% | 2% | 5 | 98% (active) | inactive | inactive | inactive | inactive |
| Cc1nnsc1C(=O)Nc1ccc(-c2ccc(-c3nc4c(C)cccc4[nH]3)s2)cc1 | 61% (active) | 63% (active) | 2 | 100% (active) | inactive | inactive | inactive | inactive |
| NC(N)=NC(=O)Nc1cc(F)c(Cl)c(Br)c1 | 50% (active) | -3% | 1 | 101% (active) | inactive | inactive | inactive | inactive |
| CN(C)CCN(Cc1ccc(-c2ccc(CNCCc3ccccc3)cc2)nc1)C(=O)CCC1CCCC1 | 89% (active) | 98% (active) | -3 | 96% (active) | inactive | inactive | inactive | inactive |
| COc1ccc(C(=O)Cn2nc(-c3ccc(Cl)cc3)ccc2=O)c(OC)c1 | 70% (active) | -12% | 4 | 93% (active) | inactive | inactive | inactive | inactive |

From PubChem BioAssay
